# Laboratory results taken from ChEMBL document CHEMBL1961873, “Compounds: GSK PKIS; Assays: Nanosyn kinase panel” (2012).
# How the values were obtained:
# [1] = tested on: Tyrosine-protein kinase ABL1 (Homo sapiens), P00519 [T315I]; details: at 1 µM
# [2] = tested on: Tyrosine-protein kinase ABL1 (Homo sapiens), P00519 [Y253F]; details: at 0.1 µM
# [3] = tested on: Tyrosine-protein kinase ABL1 (Homo sapiens), P00519 [Y253F]; details: at 1 µM
# [4] = target: Tyrosine-protein kinase ABL1 (Homo sapiens) (UniProt P00519); details: at 0.1 µM
# [5] = target: Tyrosine-protein kinase ABL1 (Homo sapiens) (UniProt P00519); details: at 1 µM
# [6] = target: ALK tyrosine kinase receptor (Homo sapiens) (UniProt Q9UM73); details: at 0.1 µM
# [7] = target: ALK tyrosine kinase receptor (Homo sapiens) (UniProt Q9UM73); details: at 1 µM
# [8] = target: Tyrosine-protein kinase ABL2 (Homo sapiens) (UniProt P42684); details: at 0.1 µM
# [9] = target: Tyrosine-protein kinase ABL2 (Homo sapiens) (UniProt P42684); details: at 1 µM
# [10] = target: Tyrosine-protein kinase receptor UFO (Homo sapiens) (UniProt P30530); details: at 0.1 µM
# [11] = target: Tyrosine-protein kinase receptor UFO (Homo sapiens) (UniProt P30530); details: at 1 µM
# [12] = target: Tyrosine-protein kinase Blk (Homo sapiens) (UniProt P51451); details: at 0.1 µM
# [13] = target: Tyrosine-protein kinase Blk (Homo sapiens) (UniProt P51451); details: at 1 µM
# [14] = target: T1, Cytoplasmic tyrosine-protein kinase BMX (Homo sapiens) (UniProt P51813); details: at 0.1 µM
# T1 sequence (whole entry): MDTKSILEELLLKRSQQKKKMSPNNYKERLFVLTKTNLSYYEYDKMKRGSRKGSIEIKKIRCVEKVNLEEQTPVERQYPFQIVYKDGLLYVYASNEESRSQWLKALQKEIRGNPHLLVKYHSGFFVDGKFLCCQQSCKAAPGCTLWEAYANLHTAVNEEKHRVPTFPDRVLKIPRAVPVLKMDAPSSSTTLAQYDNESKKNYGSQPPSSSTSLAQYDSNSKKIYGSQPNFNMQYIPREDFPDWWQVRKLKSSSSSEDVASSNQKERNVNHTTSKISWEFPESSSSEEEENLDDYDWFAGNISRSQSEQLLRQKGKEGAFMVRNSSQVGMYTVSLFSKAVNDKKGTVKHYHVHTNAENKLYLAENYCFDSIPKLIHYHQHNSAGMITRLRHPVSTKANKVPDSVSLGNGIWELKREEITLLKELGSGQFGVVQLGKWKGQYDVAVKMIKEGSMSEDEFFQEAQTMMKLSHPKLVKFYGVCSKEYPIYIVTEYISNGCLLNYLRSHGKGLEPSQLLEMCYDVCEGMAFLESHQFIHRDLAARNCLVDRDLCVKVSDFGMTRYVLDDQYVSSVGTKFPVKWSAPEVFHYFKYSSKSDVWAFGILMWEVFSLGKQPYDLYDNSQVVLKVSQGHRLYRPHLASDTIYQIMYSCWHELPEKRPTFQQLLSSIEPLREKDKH
# [15] = target: T1, Cytoplasmic tyrosine-protein kinase BMX (Homo sapiens); details: at 1 µM
# [16] = target: Protein-tyrosine kinase 6 (Homo sapiens) (UniProt Q13882); details: at 0.1 µM
# [17] = target: Protein-tyrosine kinase 6 (Homo sapiens) (UniProt Q13882); details: at 1 µM
# [18] = target: Tyrosine-protein kinase BTK (Homo sapiens) (UniProt Q06187); details: at 0.1 µM
# [19] = target: Tyrosine-protein kinase BTK (Homo sapiens) (UniProt Q06187); details: at 1 µM
# [20] = target: Tyrosine-protein kinase CSK (Homo sapiens) (UniProt P41240); details: at 0.1 µM;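 also: value given is the averaged percent inhibition of CSK kinase activity, from the GSK PKIS kinase inhibitor set screening panel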
# Chain of Protein-tyrosine kinase 6 (Homo sapiens) (Q13882 whole entry, looked up): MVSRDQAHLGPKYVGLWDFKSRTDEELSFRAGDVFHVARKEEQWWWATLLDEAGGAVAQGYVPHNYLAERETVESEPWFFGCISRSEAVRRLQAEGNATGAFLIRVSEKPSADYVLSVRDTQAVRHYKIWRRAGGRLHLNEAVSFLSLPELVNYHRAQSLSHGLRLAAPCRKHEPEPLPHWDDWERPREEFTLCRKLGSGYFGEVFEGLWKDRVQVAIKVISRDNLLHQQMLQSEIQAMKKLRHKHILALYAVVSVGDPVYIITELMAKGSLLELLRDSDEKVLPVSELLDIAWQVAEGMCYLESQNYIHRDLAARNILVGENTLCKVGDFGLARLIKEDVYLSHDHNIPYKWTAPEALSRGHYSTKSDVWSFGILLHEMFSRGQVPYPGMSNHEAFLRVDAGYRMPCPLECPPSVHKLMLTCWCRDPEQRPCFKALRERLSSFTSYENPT
# Chain of Tyrosine-protein kinase ABL2 (Homo sapiens) (P42684 whole entry): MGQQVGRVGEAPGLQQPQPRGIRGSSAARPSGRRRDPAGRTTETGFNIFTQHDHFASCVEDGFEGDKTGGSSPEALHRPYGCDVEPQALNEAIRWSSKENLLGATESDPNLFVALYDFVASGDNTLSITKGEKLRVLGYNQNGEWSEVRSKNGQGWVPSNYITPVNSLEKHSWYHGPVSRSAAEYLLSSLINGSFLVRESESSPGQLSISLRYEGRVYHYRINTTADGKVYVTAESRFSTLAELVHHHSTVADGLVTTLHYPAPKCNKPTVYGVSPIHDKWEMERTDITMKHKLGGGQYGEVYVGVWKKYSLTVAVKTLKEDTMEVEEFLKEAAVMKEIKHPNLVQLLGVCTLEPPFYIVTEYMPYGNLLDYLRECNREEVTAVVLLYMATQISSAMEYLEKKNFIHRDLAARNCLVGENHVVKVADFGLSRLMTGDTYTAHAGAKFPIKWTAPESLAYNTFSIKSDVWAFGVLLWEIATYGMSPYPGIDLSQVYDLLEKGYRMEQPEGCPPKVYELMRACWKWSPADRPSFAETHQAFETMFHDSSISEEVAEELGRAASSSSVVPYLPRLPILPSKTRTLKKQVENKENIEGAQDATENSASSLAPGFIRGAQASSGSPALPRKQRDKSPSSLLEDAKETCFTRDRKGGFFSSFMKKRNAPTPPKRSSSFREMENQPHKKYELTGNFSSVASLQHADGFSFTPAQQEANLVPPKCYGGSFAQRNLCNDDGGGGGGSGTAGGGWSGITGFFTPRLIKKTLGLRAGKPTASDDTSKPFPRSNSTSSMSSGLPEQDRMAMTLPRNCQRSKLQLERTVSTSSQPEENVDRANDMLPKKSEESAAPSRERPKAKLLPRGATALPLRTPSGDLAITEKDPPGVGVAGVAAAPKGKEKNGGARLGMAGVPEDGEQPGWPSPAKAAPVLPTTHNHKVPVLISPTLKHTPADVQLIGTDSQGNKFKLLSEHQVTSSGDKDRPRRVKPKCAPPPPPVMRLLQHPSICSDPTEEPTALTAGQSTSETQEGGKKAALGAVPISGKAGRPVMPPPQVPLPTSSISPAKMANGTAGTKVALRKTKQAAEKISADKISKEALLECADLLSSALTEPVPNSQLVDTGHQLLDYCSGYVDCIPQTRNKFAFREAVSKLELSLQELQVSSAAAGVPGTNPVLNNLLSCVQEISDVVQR
# Chain of ALK tyrosine kinase receptor (Homo sapiens) (Q9UM73 19-1620 limits assumed): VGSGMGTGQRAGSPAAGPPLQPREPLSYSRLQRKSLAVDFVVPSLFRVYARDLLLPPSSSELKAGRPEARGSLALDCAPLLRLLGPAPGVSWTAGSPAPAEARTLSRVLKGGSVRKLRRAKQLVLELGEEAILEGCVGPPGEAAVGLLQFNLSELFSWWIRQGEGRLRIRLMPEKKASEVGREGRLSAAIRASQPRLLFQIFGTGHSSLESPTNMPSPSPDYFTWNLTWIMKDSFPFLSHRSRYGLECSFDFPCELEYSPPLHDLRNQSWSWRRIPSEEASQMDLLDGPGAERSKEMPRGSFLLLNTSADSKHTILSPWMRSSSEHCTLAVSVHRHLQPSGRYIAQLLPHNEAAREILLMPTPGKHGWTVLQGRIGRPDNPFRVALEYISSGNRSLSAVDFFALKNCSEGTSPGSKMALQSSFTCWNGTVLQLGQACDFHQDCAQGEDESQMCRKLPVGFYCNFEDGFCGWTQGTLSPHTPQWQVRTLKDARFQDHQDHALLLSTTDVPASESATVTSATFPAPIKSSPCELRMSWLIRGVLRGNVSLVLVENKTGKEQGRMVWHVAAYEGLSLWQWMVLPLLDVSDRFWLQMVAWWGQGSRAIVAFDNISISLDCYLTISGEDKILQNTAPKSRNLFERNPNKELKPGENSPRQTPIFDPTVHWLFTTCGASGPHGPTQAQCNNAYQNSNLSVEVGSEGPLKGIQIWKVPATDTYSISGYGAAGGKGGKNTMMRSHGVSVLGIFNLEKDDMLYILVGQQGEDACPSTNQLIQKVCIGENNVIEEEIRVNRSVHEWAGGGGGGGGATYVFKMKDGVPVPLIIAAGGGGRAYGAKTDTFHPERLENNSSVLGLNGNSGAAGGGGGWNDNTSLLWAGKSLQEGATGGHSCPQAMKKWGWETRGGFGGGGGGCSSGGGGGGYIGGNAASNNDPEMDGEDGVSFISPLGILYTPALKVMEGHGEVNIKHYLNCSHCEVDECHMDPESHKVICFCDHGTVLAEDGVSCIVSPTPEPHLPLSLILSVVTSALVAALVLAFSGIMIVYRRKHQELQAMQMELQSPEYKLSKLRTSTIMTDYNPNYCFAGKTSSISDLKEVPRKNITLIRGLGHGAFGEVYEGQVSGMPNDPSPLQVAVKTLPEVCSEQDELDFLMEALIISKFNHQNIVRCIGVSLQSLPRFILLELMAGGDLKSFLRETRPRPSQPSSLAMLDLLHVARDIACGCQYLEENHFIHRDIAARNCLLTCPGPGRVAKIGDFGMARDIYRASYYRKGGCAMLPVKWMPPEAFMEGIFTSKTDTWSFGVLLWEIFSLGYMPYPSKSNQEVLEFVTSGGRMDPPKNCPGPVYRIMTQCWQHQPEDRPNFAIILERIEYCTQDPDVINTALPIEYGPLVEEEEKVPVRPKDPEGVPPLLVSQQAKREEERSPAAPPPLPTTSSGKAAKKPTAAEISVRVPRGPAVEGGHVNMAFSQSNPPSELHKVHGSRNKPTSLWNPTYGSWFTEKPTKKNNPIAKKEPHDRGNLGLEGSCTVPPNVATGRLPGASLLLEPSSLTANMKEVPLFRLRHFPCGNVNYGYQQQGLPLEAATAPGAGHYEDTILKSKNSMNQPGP
# Chain of Tyrosine-protein kinase BTK (Homo sapiens) (Q06187 whole entry): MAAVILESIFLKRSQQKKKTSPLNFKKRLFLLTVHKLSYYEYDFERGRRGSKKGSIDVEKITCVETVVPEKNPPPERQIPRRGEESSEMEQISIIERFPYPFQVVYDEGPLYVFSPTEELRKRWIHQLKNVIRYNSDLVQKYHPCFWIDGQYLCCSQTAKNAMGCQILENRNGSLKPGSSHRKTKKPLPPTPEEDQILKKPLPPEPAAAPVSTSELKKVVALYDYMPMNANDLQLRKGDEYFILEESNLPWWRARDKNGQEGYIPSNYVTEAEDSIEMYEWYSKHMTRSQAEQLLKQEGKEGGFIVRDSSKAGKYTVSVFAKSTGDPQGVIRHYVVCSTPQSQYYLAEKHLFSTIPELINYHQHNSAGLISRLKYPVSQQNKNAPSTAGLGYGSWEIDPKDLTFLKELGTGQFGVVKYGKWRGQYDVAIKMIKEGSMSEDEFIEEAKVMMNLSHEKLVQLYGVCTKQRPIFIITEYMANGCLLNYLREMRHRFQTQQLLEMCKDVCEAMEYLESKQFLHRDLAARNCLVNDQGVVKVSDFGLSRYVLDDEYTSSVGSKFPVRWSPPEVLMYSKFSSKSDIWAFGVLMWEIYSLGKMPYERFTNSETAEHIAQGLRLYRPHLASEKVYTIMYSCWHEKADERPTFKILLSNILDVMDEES
# Chain of Tyrosine-protein kinase receptor UFO (Homo sapiens) (P30530 whole entry): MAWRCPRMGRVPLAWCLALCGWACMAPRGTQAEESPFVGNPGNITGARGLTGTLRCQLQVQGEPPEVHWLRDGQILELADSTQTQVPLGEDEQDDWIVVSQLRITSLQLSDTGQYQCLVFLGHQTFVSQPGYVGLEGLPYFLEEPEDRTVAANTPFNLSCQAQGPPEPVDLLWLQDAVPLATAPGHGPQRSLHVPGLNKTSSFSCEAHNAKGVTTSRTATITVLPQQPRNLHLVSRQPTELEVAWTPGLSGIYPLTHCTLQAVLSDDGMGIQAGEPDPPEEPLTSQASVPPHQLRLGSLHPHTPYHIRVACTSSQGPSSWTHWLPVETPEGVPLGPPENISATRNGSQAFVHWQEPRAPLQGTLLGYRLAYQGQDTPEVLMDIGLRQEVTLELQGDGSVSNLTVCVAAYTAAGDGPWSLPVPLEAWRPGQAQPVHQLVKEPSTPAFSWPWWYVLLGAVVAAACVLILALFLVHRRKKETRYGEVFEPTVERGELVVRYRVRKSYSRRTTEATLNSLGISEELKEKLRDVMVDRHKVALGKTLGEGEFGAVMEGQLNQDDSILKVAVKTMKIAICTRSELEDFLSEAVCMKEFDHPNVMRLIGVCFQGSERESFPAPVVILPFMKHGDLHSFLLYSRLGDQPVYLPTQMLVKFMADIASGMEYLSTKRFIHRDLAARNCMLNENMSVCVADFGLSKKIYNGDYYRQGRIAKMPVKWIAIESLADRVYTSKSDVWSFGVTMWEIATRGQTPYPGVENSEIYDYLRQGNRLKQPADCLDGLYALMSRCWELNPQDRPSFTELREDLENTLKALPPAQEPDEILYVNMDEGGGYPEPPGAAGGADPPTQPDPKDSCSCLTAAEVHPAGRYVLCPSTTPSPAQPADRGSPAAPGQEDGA
SMILES,inhibition [1],inhibition [2],inhibition [3],inhibition [4],inhibition [5],inhibition [6],inhibition [7],inhibition [8],inhibition [9],inhibition [10],inhibition [11],inhibition [12],inhibition [13],inhibition [14],inhibition [15],inhibition [16],inhibition [17],inhibition [18],inhibition [19],inhibition [20]
O=C1Nc2ccccc2/C1=C1\CCc2cc(O)ccc21,16.2%,5%,15.6%,3.68%,15%,5.54%,25.4%,2.63%,9.37%,-8.77%,1.9%,4.37%,22%,0.61%,7.52%,5%,4.05%,-0.87%,0.47%,5.49%
CNC(=O)c1ncccc1Nc1nc(Nc2cc3c(cc2OC)CCCN3C(=O)CN(C)C)nc2[nH]ccc12,2.23%,3.84%,3.74%,4.98%,7.6%,94.4%,90.8%,2.06%,5.83%,10.8%,53.5%,2.8%,7.25%,3.62%,4.96%,4%,6.37%,0.46%,1.22%,2.99%
Cc1ccc(-c2cc3c(NC(=O)C4CC4)ncnc3o2)cc1,14%,7.48%,29.1%,5.87%,30.4%,4.09%,10.7%,3.64%,2.5%,-6.86%,-1.05%,3.18%,12.7%,-1.26%,7.57%,4%,8.16%,0.73%,1.92%,2.33%
CS(=O)(=O)Nc1ccc(-c2ccc3c(NC(=O)C4CC4)n[nH]c3c2)cc1,16.9%,5.2%,9.04%,3.79%,9.67%,3.16%,11%,2.46%,4.71%,-3.54%,0.24%,2.19%,9.5%,-5.43%,4.64%,1.77%,2.53%,1%,1.7%,3.59%
NS(=O)(=O)c1cccc(N/C=C2\C(=O)Nc3ccccc32)c1,8.55%,5.67%,11%,3.17%,10.9%,2.94%,12.7%,4.2%,13.3%,-7.48%,-2.91%,2.39%,8.59%,2.23%,5.84%,3.79%,5.69%,0.73%,-0.4%,3.86%
c1cnn2ncc(-c3ccnc(NCCCN4CCOCC4)n3)c2c1,3.23%,4.67%,1.93%,2.22%,6.5%,2.15%,3.78%,2.25%,1.19%,-7.99%,-4.37%,1.7%,2.58%,-0.07%,2.01%,2.34%,3.25%,-1.19%,-2.44%,5.75%
CC(C)c1ccc(-c2cc(-c3c[nH]nc3-c3ccccn3)ccn2)cc1,0.44%,1.59%,22.1%,7.53%,45.5%,1.28%,3.08%,8.41%,16.6%,-1.3%,2.69%,1.02%,0.42%,-0.47%,2.05%,-0.52%,0.14%,-1.28%,-1.36%,1.02%
CN(c1ccc(NC(=O)NCCN2CCOCC2)cc1)c1ccnc(Nc2ccc(CS(C)(=O)=O)cc2)n1,30.3%,6.51%,22.1%,4.29%,21.8%,2.33%,5.11%,6.09%,36%,-1.83%,-4.88%,2.89%,8.61%,0.59%,22.6%,2.66%,8.9%,1.05%,2.3%,3.59%
COc1cc(N2CCN(C(C)C)CC2)ccc1Nc1nc(Nc2cccc(F)c2C(=O)O)c2cc[nH]c2n1,7.98%,4.3%,5.73%,5.38%,5.63%,68.1%,80.7%,4.02%,5.35%,2.71%,37.3%,2.92%,4.31%,2.19%,4.13%,4.63%,8.17%,-0.37%,0.06%,5.06%
CS(=O)(=O)Nc1ccc(-c2cc(-c3ccccc3)cc(C(N)=O)c2N)cc1,0.72%,1.53%,2.93%,3.02%,7.08%,0.29%,2.13%,2.05%,7.11%,-4.02%,-0.04%,0%,4.17%,1.21%,0.72%,0.76%,3.55%,-2.25%,-2.03%,1.18%
COc1cc2c(cc1Nc1nc(Nc3cccc(F)c3C(N)=O)c3cc[nH]c3n1)N(C(=O)CN1CCN(C(C)C)CC1)CC2,2.05%,-2.26%,1.07%,-1.27%,-0.09%,62.8%,82.3%,-1.03%,-1.11%,-1.56%,2.45%,-0.36%,-0.42%,2.26%,3.16%,-1.33%,3.54%,-0.03%,-1.36%,-1.06%
CCn1c(-c2nonc2N)nc2cncc(C(=O)NCCNC)c21,5.14%,8.7%,7.62%,3.3%,5.3%,1.99%,4.23%,2.36%,4.11%,-8.56%,-6.19%,3.13%,5.42%,3.81%,5.15%,2.42%,5.45%,-1.55%,0.11%,3.43%
Cn1c(-c2nonc2N)nc2cnccc21,1.83%,4.55%,0.38%,4%,4.6%,1.93%,3.93%,2.62%,7.75%,-6.37%,-1.86%,0.51%,0.41%,9.58%,4.09%,4.32%,4.24%,0.86%,0.33%,3.1%
